Assay in all cases: NCI-60 one-dose screen, 48 h (100 = growth as untreated, 0 = no growth, -100 = all killed)
For assay [1], the system named is HCT-15 colon. The conditions noted are these: 10 µM unless noted.
In assay [2] the test system is HT29 colon. As to conditions: 10 µM unless noted.
Assay [3] deals with SNB-75 CNS. As to conditions: 10 µM unless noted.
The test system of assay [4] is SNB-19 CNS. The conditions noted are these: 10 µM unless noted.
Assay [5] relates to U251 CNS. As to conditions: 10 µM unless noted.
Assay [6] relates to PC-3 prostate. As to conditions: 10 µM unless noted.
The subject of assay [7] is SK-MEL-5 melanoma. The conditions noted are these: 10 µM unless noted.
Assay [8] has as its system UACC-62 melanoma. As to conditions: 10 µM unless noted.
Assay [9] concerns LOX IMVI melanoma. The conditions noted are these: 10 µM unless noted.
Assay [10] deals with SK-MEL-28 melanoma. As to conditions: 10 µM unless noted.
In assay [11] the test system is SK-MEL-2 melanoma. The conditions noted are these: 10 µM unless noted.
Assay [12] has as its system EKVX NSCLC. As to conditions: 10 µM unless noted.
In assay [13] the test system is SN12C renal. The conditions noted are these: 10 µM unless noted.
Assay [14] concerns UO-31 renal. The conditions noted are these: 10 µM unless noted.
Assay [15] has as its system TK-10 renal. The conditions noted are these: 10 µM unless noted.
The subject of assay [16] is ACHN renal. The conditions noted are these: 10 µM unless noted.
Assay [17] deals with CAKI-1 renal. As to conditions: 10 µM.
For assay [18], the system named is CCRF-CEM leukemia. The conditions noted are these: 10 µM unless noted.
Assay [19] has as its system MOLT-4 leukemia. As to conditions: 10 µM unless noted.
Assay [20] has as its system A498 renal. As to conditions: 10 µM unless noted.

This is part of a sample that, as a whole, favours compounds with a hit. Of some 83,000 tested, about 20% had one in any assay.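 Each cell line was grown in a 96-well plate and treated with one concentration of compound for 48 hours. Values below 10 were considered active.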 Values without a mark were called inactive. Activity calls are given as the source filed them.

Consider `CNC(=O)c1c(NC(=O)c2ccc(F)cc2F)sc2c1CCC(=O)C2`, for which the growth in assay [1] was -2.45% (active); in assay [2] it was 12.8%; in assay [3] it was 4.82% (active); in assay [4], 19.1%; in assay [5] it was 12.6%; in assay [6] it was 11.7%. Besides, the growth was -64.9% (active) in [7]; -25.5% (active) in [8]; 14.5% in assay [9]; 30.2% in assay [10]; -4.48% (active) in assay [11]; 14.5% in assay [12]. Moreover, the growth in [13] is 17.5%; in [14] it was -94% (active); in [15], 38.7%; in assay [16], 1.41% (active); in assay [17], -3.18% (active); in assay [18], 4.01% (active). For the same compound, in [19], the growth was 2.03% (active).
For the compound `O=C(NNc1nc2cc(F)cc(F)c2n2cccc12)c1ncccn1`, the growth in assay [1] was 26.2%; in assay [2] it was 25.4%; in assay [3] it was -7.95% (active); in [4], 20%; in assay [5], 14.4%; in assay [6], 31.6%. Besides, the growth was -40.9% (active) in assay [7]; 2.21% (active) in assay [8]; 5.13% (active) in [9]; 22.8% in [10]; 23.2% in [11]; 11.1% in assay [12]. The growth in assay [14] was 16%; in assay [15] it was 26%; in assay [16], 9.54% (active); in assay [17] it was 17.4%; in [20] it was 23.8%; in assay [18], 7.19% (active). In addition, the growth in assay [19] is 13%.
As for `CCOC(=O)CC(=O)CSC1=NC2C(NN1)N(C)C(=O)N2C` (stereo not drawn), the growth in assay [1] is 63%; in assay [2], 62.9%; in [3] it was 99%; in assay [4], 97.4%; in [5], 98.6%; in [6] it was 89.4%. Further, the growth in [7] is 99.6%; in assay [8], 89.4%; in assay [9] it was 92.9%; in [10], 89.3%; in [12] it was 56.2%; in assay [13], 91.6%. Further, the growth in assay [14] was 57.2%; in assay [15], 104%; in [16], 82.6%; in [17] it was 88.5%; in assay [20] it was 118%; in assay [18], 38.8%.
For the compound `CS(=O)(=O)c1ccc2c(c1)c1c(n2C(=O)c2ccc(Cl)cc2)CCCC1`, the growth was 25.7% in assay [1]; 5.05% (active) in assay [2]; 5.66% (active) in assay [3]; 34.9% in [4]; 19.9% in assay [5]; 22.7% in assay [6]. Besides, the growth in assay [7] was 25.5%; in assay [8] it was 23.8%; in assay [9], 40.5%; in assay [10], 60.9%; in assay [12] it was 59.7%; in [13], 41.2%. In addition, the growth was 40.3% in [14]; 67.6% in [15]; 43.6% in assay [16]; 37.1% in assay [17]; 38.2% in assay [20]; 25.4% in assay [18].
As for `CS(=O)(=O)c1nccc(-c2c(-c3ccc(F)c(OCc4ccc(F)cc4)c3)nc3sccn23)n1`, the growth was 70% in assay [1]; 85.5% in [2]; 106% in assay [3]; 75.4% in assay [4]; 100% in [5]; -17.3% (active) in assay [6]. The growth in [7] was 96.7%; in assay [8], 81.1%; in assay [9], 19.9%; in assay [10], 61.6%; in assay [12], 28.4%; in [13], 86.2%. The growth in [14] was 80.1%; in [15] it was 105%; in assay [16], 91.3%; in assay [17], 81.5%; in assay [18], 79.4%.
With `CCNCCCn1c2c(c3cc(OC)c(OC)cc3c1=O)C(=O)c1cc(OC)cnc1-2`, the growth was 22% in [1]; -60.9% (active) in [2]; 17.1% in assay [3]; 25.3% in assay [4]; -16.1% (active) in assay [5]; 46.5% in assay [6]. The growth is -18.2% (active) in [7]; 5.63% (active) in [8]; -8.19% (active) in [9]; 64.7% in assay [10]; 43.3% in assay [12]; 20.8% in [13]. In addition, the growth in [14] is 18%; in assay [15], 64.4%; in [16] it was 6.11% (active); in assay [17], 18.3%; in [20], 15.8%; in assay [18] it was 8.89% (active).
Take `CS(=O)(=O)c1nccc(-c2c(-c3ccc(F)c(OCc4ccccc4)c3)nc3sccn23)n1`: the growth is 79.1% in assay [1]; 103% in [2]; 103% in assay [3]; 96.7% in assay [4]; 107% in assay [5]; -11.3% (active) in assay [6]. The growth was 96.2% in assay [7]; 87% in assay [8]; 44.6% in [9]; 85.9% in [10]; 87.6% in assay [12]; 97.5% in assay [13]. The growth is 86% in assay [14]; 101% in assay [15]; 93.4% in [16]; 93.6% in [17]; 80.3% in assay [20]; 54.7% in [18]. The growth in assay [19] is 74%.

(Values after PubChem BioAssay (NCI).)
